# From PubChem BioAssay (EPA / NIEHS)
# “And” between values parts separate entries of the source, which are not always exact repeats. Equal entries are not always repeated. Where a structure was tested more than once in an assay, its records may differ in their call. The source made the active and inactive calls. How the source made its calls: active means hit-call score of the fitted dose curve at least 0.9, where 1 is the maximum; inactive means score below 0.9.
# Key:
# [1] = test system: TTR (gene 7276); assay: CCTE_GLTED_hTTR_0.125uM: CCTE's human Transthyretin (hTTR) Inhibition Assay, with 0.125uM TTR, Great Lakes Toxicology and Ecology Division (GLTED) Lab (AID 2284431);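 further: hits lower the fluorescence signal relative to DMSO baseline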
# Summary of the method: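 Fluorescence (380 ex, 475 em) reported the ANSA probe remaining bound to 0.125uM human transthyretin. Chemicals were incubated with the protein for 2 hours; activity was scored as loss of signal against DMSO negative control.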
# [2] = CCTE_Padilla_ZF_Score.General: CCTE's 144 Hour Post-fertilization zebrafish Assay Score for General Malformation, Padilla Lab (AID 2284411)
# Summary of the method: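 Malformation, death and hatching were scored at 6 dpf by two blinded observers under a stereo microscope. Embryos were dosed singly from 6-8 hpf in sealed plates of 10% Hanks' at 26C and rinsed on 5 dpf; DMSO baseline.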
# [3] = CCTE_Padilla_ZF_Score.Edema: CCTE's 144 Hour Post-fertilization zebrafish Assay Score for Edema Malformation, Padilla Lab (AID 2284406)
# Summary of the method: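 Edema scored at 6 dpf by two blinded observers under a stereo microscope, in single outbred wild-type larvae exposed from 6-8 hpf in sealed wells (Hanks', 26C, 14:10 h light) and chemical-free after a 5 dpf rinse.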
# [4] = CCTE_Padilla_ZF_Score.Spine: CCTE's 144 Hour Post-fertilization zebrafish Assay Score for Spine Malformation, Padilla Lab (AID 2284407)
# Description: (§1) CCTE_Padilla_ZF_Phenotype_Score is a whole embryo, multiplexed assay using zebrafish ova exposed for 144 hours post fertilization on a 96-well plate.CCTE_Padilla_ZF_Score.Spine is one of one assay component(s) measured or calculated from the CCTE_Padilla_ZF_Phenotype_Score assay. It is designed to make measurements of zebrafish development as detected with brightfield microscopy of developing zebrafish embryos.Data from the assay component CCTE_Padilla_ZF_Score.Spine was analyzed into 1 assay endpoints. This assay endpoint, CCTE_Padilla_ZF_Score.Spine, was analyzed in the positive analysis fitting direction relative to DMSO as the negative control and baseline of activity. Using a type of viability reporter, gain-of-signal activity can be used to understand changes in developmentals as they relate to the whole embryo. To generalize the intended target to other relatable targets, this assay endpoint is annotated to the zebrafish development intended target family, where the subfamily is body axis morphogenesis.
# Zebrafish husbandry: Wild type adult zebrafish (Danio rerio; undefined outbred stock obtained from Aquatic Research Organisms, Hampton, NH, 03842) were housed in an AAALAC-approved animal facility at 28C with a 14:10 h light: dark cycle (lights on at 08:30 h). Adult fish (2-3 females per male; density = 15-20 adults per tank) were kept in one of several 9-liter (L) flow-through colony tanks (Aquaneering Inc., San Diego, CA). All adults in a colony tank were placed in a 2 L (static) breeding tank (Aquatic Habitats, Apopka, FL) one hour prior to light onset. Typically, adults from two to three colony tanks were mated on the same day. Two hours after light onset the adults were returned to the colony tank. […]
# [5] = CCTE_Padilla_ZF_Score.Swim_bladder: CCTE's 144 Hour Post-fertilization zebrafish Assay Score for Swim Bladder Malformation, Padilla Lab (AID 2284408)
# Summary of the method: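 Swim bladder inflation scored at 6 dpf by two blinded observers under a stereo microscope. Exposure ran from 6–8 hpf in sealed wells of 10% Hanks' at 26C, with rinsing at 5 dpf; DMSO served as baseline.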
# [6] = CCTE_Padilla_ZF_Score.Position: CCTE's 144 Hour Post-fertilization zebrafish Assay Score for Position, Padilla Lab (AID 2284409)
# Summary of the method: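 Wild-type zebrafish embryos (with chorions) exposed singly from 6–8 hpf in sealed wells of Hanks' solution at 26C, rinsed at 5 dpf. At 6 dpf, blinded assessors scored abnormal water-column position by brightfield stereomicroscopy, relative to DMSO.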
# [7] = CCTE_Padilla_ZF_Score.Living: CCTE's 144 Hour Post-fertilization zebrafish Assay Score for Viability, Padilla Lab (AID 2284410);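 further: larval death at 6 dpf judged by absent heartbeat or coagulation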
# Summary of the method: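 Mortality at 6 dpf, judged as absent heartbeat or coagulation by two blinded observers, after sealed static exposure beginning at 6–8 hpf at 26C. Larvae were rinsed free of chemical at 5 dpf, and activity was fitted relative to DMSO.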
# [8] = CCTE_Padilla_ZF_Score.Tail: CCTE's 144 Hour Post-fertilization zebrafish Assay Score for Tail Malformation, Padilla Lab (AID 2284414)
# Description: as §1, with “plate.CCTE_Padilla_ZF_Score.Tail” for “plate.CCTE_Padilla_ZF_Score.Spine”, “CCTE_Padilla_ZF_Score.Tail” for “CCTE_Padilla_ZF_Score.Spine”, “CCTE_Padilla_ZF_Score.Tail,” for “CCTE_Padilla_ZF_Score.Spine,”, “lower trunk” for “body axis”
# Zebrafish husbandry: Wild type adult zebrafish (Danio rerio; undefined outbred stock obtained from Aquatic Research Organisms, Hampton, NH, 03842) were housed in an AAALAC-approved animal facility at 28C with a 14:10 h light: dark cycle (lights on at 08:30 h). […]
# [9] = CCTE_Padilla_ZF_Score.Blood_pooling: CCTE's 144 Hour Post-fertilization zebrafish Assay Score for Blood Pooling, Padilla Lab (AID 2284415)
# Summary of the method: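 Blood pooling was scored at 6 dpf under a stereo microscope by two blinded assessors, fitted upward against DMSO. Single embryos were dosed at 6–8 hpf in 10% Hanks', kept sealed at 26C (14:10 h cycle) and rinsed at 5 dpf.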
# [10] = CCTE_Padilla_ZF_Score.Any: CCTE's 144 Hour Post-fertilization zebrafish Assay Score for Any Mortality or Malformation, Padilla Lab (AID 2284416)
# Summary of the method: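 Wild-type zebrafish embryos with chorions, one per well in 10% Hanks' from 6–8 hpf, dosed in sealed plates at 26 C, 14:10 h light:dark; rinsed at 5 dpf; blinded scoring at 6 dpf for death or malformation, versus DMSO.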
smiles,measurement,setting,value
O=C(O)CCCOc1ccc(Cl)cc1Cl,AC50,[1],2.54 µM (active)
ClC1C(Cl)C(Cl)C(Cl)C(Cl)C1Cl (configuration not stated),AC50,[2],8.89 µM (active)
O=S(=O)(O)C(F)(F)C(F)(F)C(F)(F)C(F)(F)C(F)(F)C(F)(F)C(F)(F)C(F)(F)F,AC50,[3],8.88 µM (active) and 7.83 µM (active)
same,AC50,[4],26.6 µM (active)
same,outcome,[4],inactive
same,AC50,[5],8.69 µM (active) and 3.21 µM (active)
same,AC50,[6],8.18 µM (active) and 3.91 µM (active)
same,AC50,[7],10.7 µM (active) and 21.1 µM (active)
same,AC50,[2],8.72 µM (active) and 4.84 µM (active)
same,AC50,[8],8.73 µM (active) and 32.7 µM (active)
same,AC50,[9],10 µM (active)
same,outcome,[9],inactive
same,AC50,[10],8.52 µM (active) and 3.26 µM (active)
same,AC50,[1],115 nM (active) and 159 nM (active)
O=C(O)COc1ccc(Cl)cc1Cl,AC50,[1],8.12 µM (active) and 10.7 µM (active)
Oc1ccc(Cl)cc1Cc1ccccc1,AC50,[1],0.455 µM (active)
Oc1cc(Cl)ccc1Oc1ccc(Cl)cc1Cl,AC50,[1],0.219 µM (active)
COP(=S)(OC)Oc1ccc(SC)c(C)c1,AC50,[1],6.11 µM (active)
C#CCN1C(=O)COc2cc(F)c(N3C(=O)C4=C(CCCC4)C3=O)cc21,AC50,[1],13.3 µM (active)
COP(=S)(OC)Oc1ccc([N+](=O)[O-])cc1,AC50,[1],21.3 µM (active)
O=C(O)C(F)(F)C(F)(F)C(F)(F)C(F)(F)C(F)(F)C(F)(F)C(F)(F)F,outcome,[3],inactive
same,outcome,[4],inactive
same,outcome,[5],inactive
same,outcome,[6],inactive
same,outcome,[7],inactive
same,outcome,[2],inactive
same,outcome,[8],inactive
same,outcome,[9],inactive
same,AC50,[10],2.43 µM (active) and 81.8 µM (active)
same,outcome,[10],inactive
same,AC50,[1],159 nM (active) and 82.9 nM (active)
CCCN(CCC)c1c([N+](=O)[O-])cc(C(F)(F)F)cc1[N+](=O)[O-],AC50,[1],26.1 µM (active)
